# High-throughput results from PubChem BioAssay.
# DT40 TDP1 no CPT: qHTS for Inhibitors of human tyrosyl-DNA phosphodiesterase 1 (TDP1): qHTS in cells in absence of CPT; 15% of 420,000 active; AID 686978, 2013; DT40 Tdp1-/- hTDP1 cells, no CPT, ATP luminescence, 48 h; Potency, µM (titrated, usually from 46.2 µM), without a hit: at the top dose activity change, negative = growth inhibition, hits mostly inhibitors; note: potency is the fitted concentration of half-maximal effect; nearly all actives have a fitted effect of over 55% in size
#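 No-CPT arm: Tdp1-/-;hTDP1 DT40 cells (400/well) plus compounds, incubated ≥48 hr at 37 °C. Readout CellTiter-Glo luminescence.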
# ELG1 DNA repair: inhibitors of ELG1-dependent DNA repair in HEK293T cells. 2.3% of 330,000 active. HEK293T ELG1-luciferase reporter, luminescence, 16 h; DNA damage induced by 5-fluorouridine. Potency, µM (titrated, usually from 46.1 µM), for inactives: at the top dose activity change, negative = inhibition, actives largely listed as inhibitors; note: potency is the fitted concentration of half-maximal effect; nearly all actives have a fitted effect of over 55% in size
#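 Quantitative HTS, concentration-response format. 2,000 cells/well co-treated with 5-fluorouridine and compound, 16 hr in 5% CO2 at 37 °C; ONE-Glo luminescence read after 30 min.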
# IL-1B inflam inh: blocks inflammasome-driven IL-1 beta release; activity change, % at 57.5 µM; AID 743279; THP-1 LPS/ATP IL-1B secretion, AlphaLISA, 16 h; active compounds read low; 4.7% of 360,000 active; in the data active = activity change below about -50%; inconclusive = mostly about -30% to -49%
#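 THP-1 cells pretreated 1 hr with compounds (up to 57.5 uM final), then stimulated with LPS (250 ng/mL final) plus ATP (1.25 mM final); secreted IL-1B measured by AlphaLISA after 16 hr, decreased signal indicating inhibition.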
# TDP1 cell CPT: growth inhibition of DT40 Tdp1-/-;hTDP1 cells with camptothecin (screen for TDP1 inhibitors) | 12% of 420,000 active | Potency, µM (doses to about 46.2 µM), for the others: top-dose activity change, negative = growth inhibition, most hits filed as inhibitors | AID 686979 | chicken DT40 Tdp1-/-;hTDP1 cells + 20 nM CPT, ATP luminescence, 48 h; note: potency is the fitted concentration of half-maximal effect; nearly all actives have a fitted effect of over 55% in size
#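 Cell growth measured by CellTiter-Glo luminescence after a minimum 48 h, 37 C compound exposure with 20 nM CPT in Tdp1-knockout DT40 cells stably expressing hTDP1, seeded 400/well; qHTS titration format.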
# TDP1 inh: blocks human tyrosyl-DNA phosphodiesterase 1; recombinant TDP1, AlphaScreen DNA substrate cleavage; Potency, µM (doses to about 130 µM), without a hit: top-dose activity change, negative = inhibition, hits mostly inhibitors; 0.28% of 350,000 active; AID 485290; note: potency is the fitted concentration of half-maximal effect; nearly all actives have a fitted effect of over 40% in size
# Target sequence (Q9NUW8 whole entry, looked up): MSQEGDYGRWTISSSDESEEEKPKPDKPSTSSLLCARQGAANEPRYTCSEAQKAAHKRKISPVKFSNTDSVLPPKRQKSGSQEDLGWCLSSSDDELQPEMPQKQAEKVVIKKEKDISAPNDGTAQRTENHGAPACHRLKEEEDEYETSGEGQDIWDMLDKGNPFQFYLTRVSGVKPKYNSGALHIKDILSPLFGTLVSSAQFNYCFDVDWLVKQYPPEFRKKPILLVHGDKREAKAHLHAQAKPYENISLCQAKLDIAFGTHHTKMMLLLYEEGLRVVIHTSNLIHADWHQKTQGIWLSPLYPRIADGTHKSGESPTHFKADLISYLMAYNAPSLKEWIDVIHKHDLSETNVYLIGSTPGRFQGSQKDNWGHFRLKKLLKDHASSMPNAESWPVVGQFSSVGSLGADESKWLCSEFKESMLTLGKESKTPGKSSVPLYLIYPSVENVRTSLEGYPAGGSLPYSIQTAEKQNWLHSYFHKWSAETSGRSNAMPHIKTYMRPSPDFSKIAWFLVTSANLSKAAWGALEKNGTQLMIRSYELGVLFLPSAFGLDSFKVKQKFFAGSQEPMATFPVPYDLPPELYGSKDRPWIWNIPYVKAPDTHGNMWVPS
#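 AlphaScreen read-out: signal falls as enzyme removes the 3' tyrosine-FITC from a 5'-biotinylated DNA oligo (15 nM, 5 min, RT). Enzyme was E. coli-made recombinant Tdp1 at 1 nM, exposed to compound for 15 min beforehand; beads 10 ug/ml, 10 min.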
# Giardia killer: kills Giardia lamblia. 0.15% of 340,000 active. activity change, % at 7.66 µM, hits read low. Giardia lamblia trophozoite viability; in the data active = activity change below about -80%; inconclusive = between about -30% and that limit;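 note: parasites exposed to compound for two days anaerobically before the ATP read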
#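 Killing of trophozoites was scored by loss of ATP luminescence after a 48 hrs anaerobic exposure to compounds at 37 deg C, using 100 cells per well.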
# Numbers without * were called inactive; i = inactive; ? = inconclusive; nt = no result given; [ ] = remark or other dose. The list is not random: actives were taken first. Their share in the collection is about 19%. Unless noted, calls come from the whole dose curve; as a rule, active = well fitted curve in the direction sought with a large enough effect; inconclusive = small, poorly fitted or top-dose-only effect, or another doubt; inactive = no such curve, though single readings can be large; an effect the other way counts as inactive or inconclusive. % is set by controls: 0 for no effect and ±100 for the full control effect.
SMILES,DT40 TDP1 no CPT,ELG1 DNA repair,IL-1B inflam inh,TDP1 cell CPT,TDP1 inh,Giardia killer
N=c1c2c(-c3ccccc3)c(-c3ccccc3)n(Cc3ccccc3)c2ncn1CCCn1ccnc1,?,?,-27,16µM*,6%,12
CCN(CC)S(=O)(=O)c1ccc(N/N=C/c2cccnc2)nc1,-24%,10%,-12,-14%,2%,34
Fc1cc(F)cc(NC(=S)Nc2ccccc2N2CCOCC2)c1,26µM*,-10%,-9,-15%,8%,8
CCn1c(SCC(=O)NCC2CCCO2)nnc1-c1ccc(S(=O)(=O)N2CCN(C)CC2)cc1 (stereo unspecified),-4%,-3%,1,-3%,1%,4
COCCNC(=O)C1CCCN(C(=O)/C=C/c2ccccc2)CC1 (stereo unspecified),-3%,nt,19,1%,nt,nt
Cc1cc(C)n(CC(O)COc2ccccc2Br)n1 (stereo unspecified),-22%,15%,-12,-8%,1%,-9
CCN(CC)C(=O)c1nn(Cc2ccccc2)c(=O)c2ccccc12,7%,-18%,0,1%,2%,-6
Cc1cc(Br)cc(Br)c1OCC(=O)NNC(=O)c1ccoc1C,-7%,-6%,-7,-5%,2%,9
CC1(C)OC(=CC=Nc2ccc(Cl)cc2)OC1(C)C,?,20%,9,-11%,0%,2
COc1ccccc1NC(=O)COC(=O)c1ccccc1C(=O)N1CCN(c2ccccc2)CC1,-18%,?,12,1%,7%,-9
O=C(NCC(c1cccnc1)N1CCc2ccccc2C1)C(=O)Nc1ccccc1F (stereo unspecified),21µM*,nt,nt,15µM*,3%,nt
N#Cc1ccccc1Sc1ccccc1C(=O)N1CCOCC1,-10%,7%,10,-5%,1%,-16
CCCCCC(CC(=O)O)C(=O)O (stereo unspecified),1%,nt,nt,-6%,-10%[56.1 µM],nt
CCN(C(=O)CN1C(=O)NC2(CCCc3ccccc32)C1=O)c1ccc(F)cc1 (stereo unspecified),16µM*,-1%,4,?,0%,-11
CCc1ccc(NC(=O)Cn2c(=O)n(Cc3ccc(C)cc3)c(=O)c3cccnc32)cc1,-11%,nt,nt,?,-4%,nt
COc1ccc(-c2csc3ncnc(N4CCN(S(=O)(=O)c5ccc(C(C)=O)cc5)CC4)c23)cc1,?,?,-74*,?,nt,-15
CC(C)[C@H](NC(=O)[C@@H]1Cc2c([nH]c3ccccc23)C2c3ccccc3C(=O)N21)C(=O)NCC1CCCO1 (stereo partly specified),?,-14%,-7,?,nt,-16
COc1cccc(CN2C(=O)N(c3ccc(C)cc3)C(=O)C2CC(=O)Nc2cc(OC)cc(OC)c2)c1 (stereo unspecified),7.3µM*,nt,nt,13µM*,3%,nt
COc1ccc(Nc2cc(C(=O)NCCCN3CCN(C)CC3)c3ccccc3n2)c(OC)c1,23µM*,18%,?,?,4%,17
COC(=O)[C@H]1[C@@H]2C[C@H]3c4[nH]c5ccccc5c4CCN3C[C@@H]2CC[C@@H]1O,-15%,nt,nt,9%,5%,nt
Cc1c(C(=O)OCC2CCCCC2)[nH]c2c1C(=O)CC(c1ccc(F)cc1)C2 (stereo unspecified),?,nt,nt,?,-1%,nt
O=C(NC1=NCCCCC1)c1cccc2ccccc12,2%,1%,-12,22%,4%,0
COCCCNC(=O)C1CCN(Cc2cc3ccccc3n2Cc2ccccc2C)CC1,?,nt,nt,?,-2%,nt
CN1CCN(C(=O)CCN2C(=O)/C(=C/c3ccccc3Cl)SC2=S)CC1,12µM*,-4%,-97*,16µM*,6%,-6
CCn1c(NCc2cccc(Cl)c2)nc2ccccc21,23µM*,nt,nt,?,3%,nt
SMILES,DT40 TDP1 no CPT,ELG1 DNA repair,IL-1B inflam inh,TDP1 cell CPT,TDP1 inh,Giardia killer
O=C(c1cnccn1)N1CCC2(CCCN(Cc3nccs3)C2)CC1,-7%,nt,nt,-1%,nt,nt
O=C(Cc1ccc([N+](=O)[O-])cc1)NCc1ccccn1,2.9µM*,11%,27,4.6µM*,4%,-1
CC(NC(=O)Nc1ccc([N+](=O)[O-])cc1)C(c1cccs1)N1CCCC1 (stereo unspecified),-24%,-11%,-16,-18%,3%,19
S=C(NCCc1ccccc1)NC1CCCCCC1,?,?,6,18µM*,0%,-17
CCOc1ccc(CCNc2ccc3nnc(-c4ccccc4)n3n2)cc1OCC,?,?,31,16µM*,3%,-9
COc1ccc(S(=O)(=O)n2ccnc2C)c(C)c1C,21%,1%,0,-8%,nt,-9
OCCCNc1nc(-c2ccc(Br)cc2)nnc1-c1ccc(Cl)cc1,?,-5%,-57*,23µM*,5%,2
COc1ccc(-c2onc(C)c2C)cc1S(=O)(=O)N(C)Cc1ccccc1,23µM*,nt,nt,21µM*,-3%,nt
C[C@@H](C(=O)NNC(=O)c1ccc(Cl)cc1)N1C(=O)C2CC=CCC2C1=O (stereo partly specified),-1%,28%,1,-4%,1%,-1
O=C(Cn1cc(C(=O)c2ccco2)c2ccccc21)Nc1ccccc1C(F)(F)F,-22%,nt,nt,-11%,-1%,nt
COC(=O)c1ccc(C(=O)NC2CCCc3c2cnn3-c2cc(F)cc(F)c2)nc1 (stereo unspecified),2.1µM*,21µM*,i,2.9µM*,0%,4
Cc1c(Cl)cccc1-n1c(SCC(=O)N2CCC(C(=O)O)CC2)nc2ccccc2c1=O,3%,1%,8,-2%,nt,-1
CN(C)c1ccc(/C=C/c2cc[n+]([O-])c3ccccc23)cc1,-11%,nt,nt,-20%,nt,nt
O=C(c1cnn2c1NC(=C1CC1)C=C2C(F)F)N1CCc2ccccc21,11µM*,nt,nt,11µM*,nt,nt
FC(F)(F)c1cccc(CN2CCC(c3cc(-c4cccs4)n[nH]3)CC2)c1,21µM*,?,-217*,8.2µM*,8%,7
COc1ccc(C2CC=C(C(C)=O)CN2S(=O)(=O)c2ccccc2)cc1 (stereo unspecified),21µM*,nt,-13,?,nt,nt
COc1cc2c(cc1O)CC[C@@H]1[C@@H]2CC[C@]2(C)[C@@H](O)CC[C@@H]12,4.6µM*,nt,-11,1.8µM*,9%,29
Cc1cccc(N2CCN(C(=O)c3noc4c3COc3ccc(C)cc3-4)CC2C)c1 (stereo unspecified),23µM*,10%,-3,?,3%,-5
C=Cn1cc[n+](CC(=O)c2cc(C(C)(C)C)c(O)c(C(C)(C)C)c2)c1,16µM*,?,-13,15µM*,nt,15
Cc1ccc(NC(=O)CNc2ccc(OC(C)C)cc2)c(C)c1,?,-1%,-23,?,9%[56.1 µM],4
Cc1ccc(Nc2cc(C)nc3ccc(C)cc23)cc1,?,8.2µM*,nt,?,nt,-14
CCOC(=O)c1cnc2c(Cl)cccc2c1NCCCN1CCOCC1,?,-1%,-14,?,nt,20
CC1(c2ccc(OC(F)F)cc2)NC(=O)N(CC(=O)Nc2ccccc2)C1=O (stereo unspecified),?,?,26,?,nt,-11
